PubChem BioAssay AID2320 (National Center for Advancing Translational Sciences (NCATS), 2010)
Records with an inconclusive call do not appear. Activity calls are given as the source filed them. Calls follow the shape of the full dose curve.

Assay: A qHTS for Small Molecule Inhibitors of Shiga Toxin (Confirmatory); also: nearly all actives have a fitted effect of over 75% in size
Settings: Cell-based Shiga toxin protection reporter assay; series mostly up to 38.3 µM
Potency is read from the fitted curve at half-maximal effect.

Row | Compound | Potency
1 | COc1ccc(C2C(C#N)=C(C)NC3=C2C(=O)CC(C)(C)C3)c(OC)c1 (centres undefined) | inactive
2 | CC(C)(C)C(=O)Cn1ncc(N2CCOCC2)c(Br)c1=O | 22.5 µM (active)
3 | CCCC(=O)Nc1cnc(NC(=O)c2cccc(F)c2)cc1C | 0.711 µM (active)
4 | CC1CC(C)CN(C(=O)C(NS(=O)(=O)c2ccc(Br)s2)c2ccccc2)C1 (centres undefined) | 2.25 µM (active)
5 | Cc1ccc(N/C(C(Cl)=C(Cl)Cl)=C(/Cl)[N+](=O)[O-])c(C)c1 | inactive
6 | Cc1cccc(NC(=O)CCN2C(=O)c3ccccc3S2(=O)=O)c1C | 20 µM (active)
7 | O=C1C(Cl)=C(Nc2ccccc2)C(=O)c2ccccc21 | 3.18 µM (active)
8 | O=C(Nc1ccc(Cl)cc1)C1CCN(C(=O)c2cccs2)CC1 | inactive
9 | CC[N+](CC)(CCO)CCCN1C(=O)C2CC=C(Cl)CC2C1=O (centres undefined) | inactive
10 | NC(=O)[C@@H]1CCCN1C(=O)c1ccc2nc(Cc3cccc(Cl)c3)oc2c1 | inactive
11 | CCc1ccccc1NC(=O)Cn1nnc(-c2cccs2)n1 | inactive
12 | O=C(Nc1ccccc1)c1ccccc1O | 14.2 µM (active)
13 | O=C(COc1ncnc2ccccc12)NCCC1=CCCCC1 | inactive
14 | COc1ccc2nc3cc(Cl)ccc3c(NCCCN3CCN(CCCNc4c5ccc(Cl)cc5nc5ccc(OC)cc45)CC3)c2c1 | inactive
15 | CC(=O)c1ccc2noc(-c3ccc(F)cc3)c2c1 | 11.3 µM (active)
16 | O=C(Nc1ccc2oc(-c3ccccc3)nc2c1)c1ccc2c(c1)OCCO2 | 14.2 µM (active)
17 | Cc1c(NC(=O)c2ccc3c(c2)OCO3)cccc1-c1nc2ccccc2o1 | 20 µM (active)
18 | CCC(=O)N1CCN(c2ccccc2NC(=O)c2ccc([N+](=O)[O-])o2)CC1 | 4 µM (active)
19 | Cc1ccc2c(CN3CCCCC3C)cc(=O)oc2c1C (centres undefined) | 0.01 µM (active)
